Compounds without any hit were thinned out: in the full panel of roughly 83,000, 20% have a hit.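 Single-concentration screen, 48 h exposure, 96-well plates. Endpoint: percent growth. Below 10 = active.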 A number with no mark means an inactive call. The source made the active and inactive calls.
These compounds were tested on MDA-MB-435 melanoma (assay: NCI-60 one-dose screen, 48 h (100 = growth as untreated, 0 = no growth, -100 = all killed)). Settings: 10 µM unless noted.
Method: Growth inhibition of the MDA-MB-435 human Melanoma tumor cell line is measured as a screen for anti-cancer activity. Cells are grown in 96 well plates and exposed to the test compound for 48 hours. Compounds are tested at a single concentration, which is 10^-5 M for most compounds. The reported endpoint is percent growth (GI% or GIPRCNT), where numbers from 0 - 100% represent growth inhibition, and numbers from -100% - 0 represent cell death. For example, a value of 40 represents 60% growth inhibition. A value of 0 means no net growth occurred over the course of the experiment. A value of -40 indicates 40% of cells at the beginning of the experiment died by the end of the experiment. A value of -100 means all cells are dead at the end of the experiment.
NCI-60 Human Tumor Cell Lines Screen was performed using the standard one-dose NCI protocol, which is described in more detail at https://dtp.cancer.gov/discovery_development/nci-60/default.htm.
Compounds with GIPRCNT values below 10 were considered active. Activity score was based on GIPRCNT using the following formula: […]
Score is 0 for GIPRCNT values of 100 or above, 50 for GIPRCNT values of 0, and 100 for GIPRCNT values of -100.

Structure (SMILES) | growth
CC[N+](CC)=c1cc2oc3cc(N(C)C)ccc3nc-2cc1C | 50.8%
O=C1Nc2ccc3c(c2/C1=C\c1cc2c(cc1Br)OCO2)OCO3 | -38.7% (active)
CCCCN(CCCC)C(=O)CC | 104%
COc1ccc(-c2nc(N3CCCC3=O)sc2Br)cc1OC | 93.5%
COc1ccc(-c2nc(SCCC(C)C)nc(Nc3ccc(F)c(Cl)c3)c2C#N)cc1 | 79.1%
Brc1ccc(-c2[nH]ncc2-c2c[nH]c3ccccc23)cc1 | 92.7%
COc1ccc(C(=O)N2NC(=O)/C(=C/c3ccc(F)cc3)N=C2c2ccccc2)cc1 | 87.6%
CC(=O)c1cc2c(N)c(C(=O)Nc3cccc4c3OCCO4)sc2nc1C | 24.1%
Cc1ccc(Nc2nnc(-c3ccc(Cl)cc3)o2)c(C)c1 | 6.82% (active)
COc1ccc(C(=O)c2cc(OC)c3c(c2)OCO3)cc1O | -22.5% (active)
O=c1[nH]c2ccc(Br)cc2c2c1C(c1ccc(Cl)cc1)c1c(ncn3nc(-c4ccco4)nc13)O2 (stereo not given) | 85.2%
O=C(Nc1ccncc1)C(=O)c1cn(S(=O)(=O)c2ccccc2F)c2ccccc12 | 3.81% (active)
O=C(NS(=O)(=O)c1ccc2ccccc2c1)n1cc(-c2ccncc2)c(-c2ccc(Cl)c(O)c2)n1 | 51.6%
COc1ccc(NC(=O)c2cc(OC)c(OC)c(OC)c2)cc1O | -15.1% (active)
CCCCCCCCCCCCCCCCNC(=O)OC(C)C | 68.5%
CN1CCN(Cc2ccc(NC(=O)c3cncc(C#Cc4cnc(N)c5ccncc45)c3)cc2C(F)(F)F)CC1 | 9.96% (active)
CC1CN(c2oc(-c3ccccc3)nc2C#N)CC(C)O1 (stereo not given) | 103%
O=S(=O)(NCCNc1nccc(-c2c(-c3cccc(O)c3)nc3sccn23)n1)c1ccc(F)cc1 | 29.4%
CCN1CCN(c2nc(NNC(=O)c3ccccc3)nc(N3CCN(C(c4ccccc4)c4ccccc4)CC3)n2)CC1 | 60.2%
C/C(=C\c1ccc(OCC(=O)O)c(Cl)c1Cl)[N+](=O)[O-] | 106%

Structure (SMILES) | growth
CCC1=CCC[C@@]2(C)CCC[C@@]3(C)CCCC(C)(C)[C@]1([O-])[O+]32 | 103%
N#Cc1c(-c2ccccc2)cc(-c2ccccc2)n(CC(=O)NO)c1=O | 49.8%
O=[N+]([O-])c1ccc(Sc2ncccn2)c([N+](=O)[O-])c1 | 69.2%
Fc1ccccc1-c1nc(-c2nc3cc(Cl)c(Cl)cc3[nH]2)c2ccccn12 | 73.6%
Cc1ccc(S(=O)(=O)NCCNc2cc(-c3cn(C(C)(C)C)nc3-c3cccc(O)c3)ccn2)cc1 | 78.1%
COc1cccc(-c2nc3sccn3c2-c2ccnc(NCCCNS(=O)(=O)c3ccc(F)cc3)c2)c1 | 19.1%
COc1ccc(C2=CC(c3cc(OC)c(OC)c(OC)c3)NC(=O)N2)cc1OC (stereo not given) | 7.31% (active)
NC(=O)c1c(NC(=S)Nc2ccc(OC(F)(F)F)cc2)sc2c1CCC1(C2)OCCO1 | 81.6%
CCOC(=O)c1ccc2c(c1)nc(-c1ccc(OCc3ccccc3)c(OC)c1)n2-c1cc(C(C)(C)C)[nH]n1 | 85%
COc1ccc(N2CCN(Cc3cc(C(=O)/C=C/c4c[nH]c5ccccc45)ccc3O)CC2)cc1 | 105%
COc1ccc(-c2c(N)n[nH]c2-c2cc(OC)c3c(c2)OCCO3)cc1 | -24.1% (active)
CSc1nc2c(c(=O)[nH]1)C(c1ccc(C)cc1)C=C(C(=O)O)N2 (stereo not given) | 102%
O=Nc1c(-c2cccc([N+](=O)[O-])c2)nc2ncccn12 | 99.2%
Clc1cc(Cl)c2nc(-c3ccc(-c4ccc(/C=N/NC5=NCCN5)cc4)s3)cn2c1 | 99.3%
C=CCSc1n[nH]c(-c2cccs2)n1 | 106%
C=C1CCC[C@]2(C)CCC[C@H](C)[C@@H](OC(C)=O)[C@@H]3OC(=O)C(=C)[C@@H]3C[C@H]1O2 | 53.9%
NC(N)=N/N=C/c1ccc(-c2ccc(-c3cc(Cl)cc(Cl)c3)s2)cc1 | 1.1% (active)
C=C(C)[C@@H]1C[C@@H]2Cc3cc(Cl)ccc3N1O2 | 99.4%
Cc1csc(NC(c2ccccc2)c2c(C)nc3ccccn23)n1 (stereo not given) | 102%
Cc1cc(N/N=C/c2nc(-c3ccc(Br)cc3)oc2C)c2cc(Br)ccc2n1 | -11.2% (active)
